This note sets out measurements from PubChem BioAssay AID588342 (National Center for Advancing Translational Sciences (NCATS), 2011).

Each structure is given as a SMILES string. Screen size: about 360,000 compounds; about 25,000 (6.9%) were called active. Not shown: some 9% with an inconclusive outcome. Calls come from the whole dose curve; as a rule, active = well fitted inhibition curve with a large enough effect; inconclusive = small, poorly fitted or top-dose-only effect; inactive = flat fitted curve, though single readings scatter. What follows is part of a selection rich in actives, with near analogues and random picks from the rest. Entries that show only a call come without a potency.
Potency is the fitted concentration of half-maximal effect.

Chain of Luciferin 4-monooxygenase (Photinus pyralis) (P08659 whole entry, looked up): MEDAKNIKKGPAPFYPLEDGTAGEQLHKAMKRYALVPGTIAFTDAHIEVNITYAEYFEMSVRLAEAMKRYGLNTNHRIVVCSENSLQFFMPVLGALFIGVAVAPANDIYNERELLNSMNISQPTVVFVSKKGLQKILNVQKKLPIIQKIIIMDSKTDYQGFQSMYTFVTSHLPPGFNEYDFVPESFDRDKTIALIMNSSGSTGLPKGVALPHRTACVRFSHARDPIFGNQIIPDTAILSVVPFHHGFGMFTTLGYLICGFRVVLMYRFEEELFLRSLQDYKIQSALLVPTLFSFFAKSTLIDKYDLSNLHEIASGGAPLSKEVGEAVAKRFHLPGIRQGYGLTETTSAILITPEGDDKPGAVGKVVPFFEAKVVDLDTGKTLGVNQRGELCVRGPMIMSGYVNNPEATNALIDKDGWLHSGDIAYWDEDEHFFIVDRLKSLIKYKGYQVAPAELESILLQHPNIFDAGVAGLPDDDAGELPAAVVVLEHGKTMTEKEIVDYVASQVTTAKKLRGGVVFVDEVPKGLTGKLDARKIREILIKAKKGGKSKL

The target of this assay is Luciferin 4-monooxygenase (Photinus pyralis) (UniProt P08659). As to the kind of experiment: qHTS profiling assay for firefly luciferase inhibitor/activator using purifed enzyme and Km concentrations of substrates (counterscreen for miR-21 project). Note: nearly all actives have a fitted effect of over 55% in size. To be noted: purified FLuc, luminescence inhibition; series mostly up to 57.5 µM. The method in brief:
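Biochemical qHTS of compounds, final roughly 60 µM downward over six points, against 10 nM purified firefly luciferase using Km concentrations of substrates (10 uM D-luciferin, 10 uM ATP) in Tris acetate pH 7.5 buffer; luminescence output.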
With `C[C@@H](NC(=O)c1nc[nH]c1C(=O)N1CCN(C(=O)OC(C)(C)C)CC1)c1ccccc1`, the Potency result is “inactive”.
Turning to `CCOc1ccc(NC(=O)c2ncoc2-c2ccco2)cc1`, the Potency is 7570 nM (active).
Consider `O=C1Nc2cc(C(=O)N3CCC(N4CCCCC4)CC3)ccc2S/C1=C\c1ccccc1`, for which the Potency result is “inactive”.
With `CCc1nn(CC(=O)Nc2cc(C)cc(C)c2)c(=O)c2cc3sccc3n12`, the Potency entry was “inactive”.
For `CN1CCNC(=O)C1CC(=O)N1CC=C(c2ccc(F)cc2)CC1` (configuration not stated), the Potency entry was “inactive”.
For `Cc1cccc(NC(=O)c2ccc(F)c(S(=O)(=O)N(C)C3CCCCC3)c2)c1`, the Potency result was “inactive”.
Consider `COc1ccc(-c2csc(NC3OC(=O)c4ccccc43)n2)cc1` (configuration not stated), for which the Potency is 6750 nM (active).
In the case of `CCOc1cccc(NC(=O)CC#N)c1`, the Potency result is “inactive”.
As for `CC(C(=O)NC1CCCCC1)N1C(=O)c2cccc3cccc1c23` (configuration not stated), the Potency entry was “inactive”.
As for `O=C(CSCc1ccccc1)N1CCc2ccccc21`, the Potency was 2390 nM (active).
Regarding `COc1ccc(CCNC(=O)c2ccccc2-c2ccccc2C(=O)O)cc1OC`, the Potency result was “inactive”.
In the case of `CCc1ccc(-c2cc(C(=O)NCc3ccco3)c3ccccc3n2)s1` it was 5360 nM (active); in that of `Cc1ccc(-c2cn3c(n2)sc2cc(C(=O)NCCCc4ccccc4)ccc23)cc1`, “inactive”; in that of `O=C(NC1=NCCS1)[C@H](Cc1ccccc1)N1C(=O)c2ccccc2C1=O`, “inactive”.
The value for `COc1cccc(/C=N/NC(=O)CNC(=O)c2ccc(S(=O)(=O)N3CCOCC3)cc2)c1OC` was “inactive”.
For the compound `O=C(OC1CCOC1=O)c1ccc(-c2nc3ccccc3s2)s1` (configuration not stated), the Potency was 190 nM (active).
Turning to `COc1ccc(-c2cc(=O)c3c(O)cc(O[C@@H]4O[C@H](CO[C@@H]5O[C@@H](C)[C@H](O)[C@@H](O)[C@H]5O)[C@@H](O)[C@H](O)[C@H]4O)cc3o2)cc1O`, the Potency result was “inactive”.
The value for `CS(=O)(=O)c1ccc(-c2nnn(CC(=O)Nc3ccc4c(c3)OCCO4)n2)cc1` was “inactive”.
`Cc1nc2ccccc2c(=O)n1NC(=O)c1ccc(Cl)c([N+](=O)[O-])c1`: the Potency result is “inactive”.
For the compound `CC1CCCC(C)N1C(=O)CN1CCN(c2nc(-c3ccc(F)cc3)cs2)CC1` (configuration not stated), the Potency result is “inactive”.
With `COC(=O)c1c(NC(=O)c2cc(=O)c3c(C)cc(C)cc3o2)sc2c1CCCC2`, the Potency result was “inactive”.
`O=C(NCC1CCCO1)c1cc2c([nH]c3ccccc32)c(-c2ccc(F)cc2)n1` (configuration not stated): the Potency result is “inactive”.
On to `Cc1noc(C)c1-c1ccc2ncnc(NC(C)c3ccco3)c2c1` (configuration not stated), for which the Potency entry is “inactive”.
Turning to `Fc1ccc(-c2nc(Nc3cccc(Cl)c3)nc3c2COc2ccccc2-3)cc1`, the Potency entry is “inactive”.
Take `COc1cn(CC(=O)Nc2cccc(C)c2C)c(CN2CCCCC2)cc1=O`: the Potency result was “inactive”.
Regarding `COCCNC(=O)c1ccc2c(c1)N(Cc1cccc(Cl)c1)C(=O)c1ccccc1S2(=O)=O`, the Potency result is “inactive”.
For `COc1ccc(-c2csc(Nc3ccc(O)cc3)n2)cc1`, the Potency was 1350 nM (active).
Turning to `CCCN1Cc2cccc(C(=O)Nc3ccc(S(=O)(=O)N4CCCCCC4)cc3)c2C1=O`, the Potency entry was “inactive”.
Turning to `COC(=O)c1ccc(NC(=O)c2cc(Cl)ccc2OC)cc1`, the Potency result was “inactive”.
With `CCOc1ccc(/C=C(\C#N)c2nc3ccccc3c(=O)[nH]2)cc1OC`, the Potency entry was “inactive”.
For the compound `C/C(=N\NC(=O)c1cccnc1)c1ccc(-c2ccccc2)cc1`, the Potency result was “inactive”.
Consider `COc1ccc(Nc2nc(-c3ccccc3)cs2)cc1`, for which the Potency was 601 nM (active).
Regarding `CCC(C)Sc1nnc(-c2c[nH]c3ccccc23)n1CCOC` (configuration not stated), the Potency result is “inactive”.
For `O=C(CCc1ccccc1Cl)Nc1ccc(S(=O)(=O)Nc2nccs2)cc1`, the Potency result was “inactive”.
With `CCOC(=O)c1c(NC(=O)/C=C/c2ccco2)sc(C)c1C`, the Potency entry is “inactive”.
The value for `CC(=O)Oc1ccccc1C1=NN(C(C)=O)C(c2ccccc2)C1` (configuration not stated) was “inactive”; that for `Cc1cc(C)c(C#N)c(SCc2ccccc2C(=O)O)n1` was “inactive”; that for `COc1cccc(NC(=O)C(=O)c2cn(CC(=O)N3CCOCC3)c3ccccc23)c1` was 5360 nM (active).
The value for `Cc1cc(C)cc(OCC(=O)NNC(=O)c2cc3ccccc3oc2=O)c1` was “inactive”; that for `O=C(Nc1ccc(F)cc1)C(=O)c1cn(CC(=O)N2CCOCC2)c2ccccc12` was 2690 nM (active); that for `C=CCC1(CC=C)CCCN1C(=O)c1cc(COc2ccc(-n3cncn3)cc2)on1` was “inactive”.
For the compound `O=S(=O)(c1ccc2nc(NCc3ccccc3Cl)ccc2c1)N1CCCCC1`, the Potency entry was “inactive”.
With `CCOc1ccccc1NC(=O)Cn1nnc(C(=O)Nc2ccc(C)c(C)c2)c1N`, the Potency entry was “inactive”.
For `O=C(Nc1ccc(CN2CCOCC2)cc1)c1cc(Cl)ccc1Cl`, the Potency entry was “inactive”.
In the case of `O=C(NCc1ccco1)C(=O)c1cn(CC(=O)N2CCCCCC2)c2ccccc12` it was “inactive”; in that of `NC(=O)N/N=C\c1cccs1`, “inactive”.
`CO[C@H]1[C@@H]2C=CO[C@@H](O[C@H]3O[C@@H](CO)[C@H](O)[C@@H](O)[C@@H]3O)[C@@H]2[C@@]2(CO)O[C@@H]12`: the Potency result was “inactive”.
Take `Cc1ccc(C2=Nc3c(ccc4ccccc34)C(c3ccncc3)=NN2)cc1`: the Potency result is “inactive”.
For `COc1cc(OC)cc(-c2c(-c3cccs3)c3cc(-c4ccc(OC)cc4F)ccc3n2C)c1`, the Potency entry is “inactive”.
For `Fc1ccc2[nH]c3c(N4CCN(Cc5ccc6c(c5)OCO6)CC4)ncnc3c2c1`, the Potency entry is “inactive”.
Consider `CC(=O)c1nn(-c2ccc(OC(F)(F)F)cc2)nc1Nc1ccccc1`, for which the Potency is 379 nM (active).
As for `C/C(=C/c1ccccc1)C(=O)N1CCN(c2ccccc2)CC1`, the Potency result is “inactive”.
The value for `O=C(NCCc1ccco1)c1nn(Cc2ccccc2)c(=O)c2ccccc12` was “inactive”; that for `CCCCCN1CC(O)=C(c2ccccc2)C1=N` was “inactive”.
As for `O=C(Cn1c(=O)n(Cc2ccccc2)c(=O)c2sc3ccccc3c21)Nc1ccccc1F`, the Potency entry is “inactive”.
Turning to `O=S(=O)(c1ccc(Br)cc1)c1nnn2c1nc(N1CCOCC1)c1sccc12`, the Potency result was “inactive”.
The value for `CC1(C)CC(=O)c2c(n(S(=O)(=O)c3ccccc3)c3ccc(NS(=O)(=O)c4ccccc4)cc23)C1` was “inactive”; that for `COc1ccc(-c2ocnc2C(=O)Nc2ccc3c(c2)CCC3)cc1` was 7570 nM (active).
Consider `CSCCC(NC(=O)c1ccccc1)C(=O)N1CCCCCCC1` (configuration not stated), for which the Potency entry is “inactive”.
The value for `Cn1c(=O)cc(OCC(=O)N2CCN(c3ccccc3)CC2)c2ccccc21` was “inactive”.
Take `COc1ccc(-c2csc(Cc3nc(O)cs3)n2)cc1`: the Potency was 2690 nM (active).
`O=C(NCc1ccccc1)c1cc(-c2cccc(Cl)c2)on1`: the Potency result was “inactive”.
`COCc1cc(C)nc2sc(C(=O)NC3CCCCC3)c(N)c12`: the Potency is 16900 nM (active).
Turning to `CC1(c2ccc(Cl)cc2Cl)NC(=O)N(CC(=O)Nc2cccnc2Cl)C1=O` (configuration not stated), the Potency entry was “inactive”.
For `CC(NC(=S)Nc1ccc(OC(F)F)cc1)c1ccc(F)cc1` (configuration not stated), the Potency result is “inactive”.
In the case of `CCOc1ccc(NC(=O)Cn2c(C)ccc(C#N)c2=O)cc1`, the Potency entry is “inactive”.
Take `Cc1ccccc1OCC(=O)Nc1c(C(=O)Nc2ccccc2F)oc2ccccc12`: the Potency entry is “inactive”.
`CCCCOc1ccc(-c2nnc(-c3ccco3)o2)cc1`: the Potency was 2390 nM (active).
In the case of `CCOc1ccc(-c2nnc(-c3ccco3)o2)cc1` it was 953 nM (active); in that of `COc1ccccc1N1CCN(c2ncnc3onc(-c4cccc(Cl)c4)c23)CC1`, “inactive”; in that of `Cc1cc(C)nc(NS(=O)(=O)c2ccc(N/C=C\C(=O)c3cccs3)cc2)n1`, “inactive”.
The value for `NS(=O)(=O)c1ccc(Nc2nc(-c3ccccc3)cs2)cc1` was 21300 nM (active).
